These results are taken from PubChem BioAssay (EPA / NIEHS).

Broadly, the AC50 is the concentration giving half of the maximal activity seen.

A short description of assay [1]: ATG_TCF_b_cat_CIS: Attagene CIS-FACTORIAL HepG2 Assay for human T-Cell-Factor with beta-catenin (TCF/b-cat) (AID 2282965). Particulars: HepG2 TCF/beta-catenin cis-reporter transcription, actives raise or lower the signal. An outline of the steps:
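Using capillary electrophoresis as the read-out, labelled reporter cDNA fragments from transiently transfected HepG2 were sized and quantified. Exposure lasted 24 hours; activity in either direction was referenced to DMSO.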

Assay [2] in a line: ATG_TAL_CIS: Attagene CIS-FACTORIAL HepG2 Assay for human TAL Basal Promoter (AID 2282966).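 Note: background control endpoint measuring basal TAL promoter reporter mRNA not a specific factor.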 The note with it: HepG2 Attagene cis-factorial TAL promoter reporter; actives raise or lower the signal. In a few lines: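 HepG2 cells transiently transfected with multiplexed cis-promoter reporter units, dosed 24 h. Reporter mRNA quantified by RT-PCR, 6-FAM labelling, HpaI digestion and capillary electrophoresis; TAL basal promoter serves as background control, fitted bidirectionally versus DMSO.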

Assay [3] in a line: ATG_TGFb_CIS: Attagene CIS-FACTORIAL HepG2 Assay for human Transforming Growth Factor (TGF) (AID 2282967). Particulars: HepG2 Attagene CIS TGFb reporter, mRNA transcription; actives raise or lower the signal. An outline of the steps: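 After a 24-hour incubation with compound, transfected HepG2 cells were lysed for RNA; reporter cDNA was amplified, fluorescently end-labeled and separated by CE. DMSO served as baseline for bidirectional fits.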

Assay [4] can be described thus: ATG_VDRE_CIS: Attagene CIS-FACTORIAL HepG2 Assay for human Vitamin D Receptor Element (VDRE) (AID 2282968). The note with it: HepG2 VDRE cis-reporter transcription, actives raise or lower the signal. An outline of the steps: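 HepG2 cells transiently transfected with cis-element reporter units, dosed 24 h; reporter mRNA measured by RT-PCR, 6-FAM labeling, HpaI digestion and capillary electrophoresis. Activity fitted bidirectionally against DMSO baseline.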

Assay [5] addresses Estrogen receptor (Homo sapiens) (UniProt P03372). Description: ATG_ERa_TRANS: Attagene TRANS-FACTORIAL HepG2 Assay for human Estrogen Receptor alpha (ERa) (AID 2282970; active = hit-call score of the fitted dose curve at least 0.9, where 1 is the maximum). Particulars: HepG2 Attagene TRANS ERa GAL4 reporter, mRNA. An outline of the steps: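 HepG2 cells transiently transfected with multiplexed GAL4-UAS reporter units read out chimeric NR-Gal4 activity. After 24 h compound exposure, reporter mRNA was quantified by RT-PCR, 6-FAM labeling, HpaI digestion and capillary electrophoresis, relative to DMSO.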

Assay [6] deals with X-box-binding protein 1 (Homo sapiens) (UniProt P17861). Description: ATG_Xbp1_CIS: Attagene CIS-FACTORIAL HepG2 Assay for human X-box Binding Protein 1 (XBP1) (AID 2282972). The note with it: HepG2 XBP1 cis-element reporter, Attagene multiplex; actives raise or lower the signal. An outline of the steps: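 HepG2 cells transiently transfected with multiple cis-element reporter units report endogenous TF activity; 24 h exposure, then reporter mRNA measured by RT-PCR, 6-FAM labelling, HpaI digestion and capillary electrophoresis. Bidirectional fitting versus DMSO.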

A short description of assay [7]: ATG_M_19_TRANS: Attagene TRANS-FACTORIAL HepG2 Assay for M19 Transcription Factor (Internal Marker) (AID 2282974; active = hit-call score of the fitted dose curve at least 0.9, where 1 is the maximum). Particulars: HepG2 Attagene TRANS-FACTORIAL M19 internal marker reporter. In a few lines:
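Measured here: internal-marker reporter transcript from HepG2 cells transfected with MRTUs, harvested at 24 h. cDNA PCR products were 6-FAM labelled by primer extension, cut with HpaI for 2 h at 37 C, and resolved by CE.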

The target of assay [8] is Steroid hormone receptor ERR1 (Homo sapiens) (UniProt P11474). Nature of the assay: ATG_ERRa_TRANS: Attagene TRANS-FACTORIAL HepG2 Assay for human Estrogen-Related Receptor alpha (ERRa) (AID 2282971; active = hit-call score of the fitted dose curve at least 0.9, where 1 is the maximum). Particulars: HepG2 Attagene TRANS reporter, ERRa transactivation. In a few lines:
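HepG2 cells transiently transfected with GAL4-UAS reporter units and chimeric NR-Gal4 constructs; after 24 hour compound incubation, reporter mRNA quantified by RT-PCR, fluorescent labelling and capillary electrophoresis, gain of signal versus DMSO.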

The target of assay [9] is Nuclear receptor subfamily 1 group I member 3 (Homo sapiens) (UniProt Q14994). Description: ATG_CAR_TRANS: Attagene TRANS-FACTORIAL HepG2 Assay for human Constitutive Androstane Receptor (CAR) (AID 2282969; active = hit-call score of the fitted dose curve at least 0.9, where 1 is the maximum;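 note: activators raise reporter mRNA above DMSO so AC50 marks induction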). The note with it: HepG2 Attagene TRANS-FACTORIAL CAR reporter. An outline of the steps: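 HepG2 cells transiently transfected with multiplexed GAL4-UAS reporter units expressing chimeric NR-Gal4 proteins; compound exposure 24 h. Reporter mRNA measured by RT-PCR, 6-FAM labelling, HpaI digestion and capillary electrophoresis; gain-of-signal fitted against DMSO baseline.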

A short description of assay [10]: ATG_GAL4_TRANS: Attagene TRANS-FACTORIAL HepG2 Assay for GAL4 (Internal Marker) (AID 2282976; active = hit-call score of the fitted dose curve at least 0.9, where 1 is the maximum). Particulars: HepG2 Attagene TRANS GAL4 internal marker reporter. An outline of the steps:
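Background-control readout: GAL4-UAS reporter transcript in transiently transfected HepG2 cells after 24 h compound exposure. Measured by RT-PCR, 6-FAM primer extension, HpaI digest and capillary electrophoresis; gain-of-signal fit versus DMSO.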

Several values for one entry are separate records, joined by “and”; a condition that tells them apart may be missing. Equal entries are not always repeated. Records with an inconclusive call do not appear. Where a structure was tested more than once in an assay, its records may differ in their call. Activity calls are given as the source filed them. Rule for the calls, unless noted: active = hit-call score of the fitted dose curve at least 0.9, where 1 is the maximum; inactive = score below 0.9.

Sequence of Estrogen receptor (Homo sapiens) (P03372 whole entry, looked up, the tested form may be a part): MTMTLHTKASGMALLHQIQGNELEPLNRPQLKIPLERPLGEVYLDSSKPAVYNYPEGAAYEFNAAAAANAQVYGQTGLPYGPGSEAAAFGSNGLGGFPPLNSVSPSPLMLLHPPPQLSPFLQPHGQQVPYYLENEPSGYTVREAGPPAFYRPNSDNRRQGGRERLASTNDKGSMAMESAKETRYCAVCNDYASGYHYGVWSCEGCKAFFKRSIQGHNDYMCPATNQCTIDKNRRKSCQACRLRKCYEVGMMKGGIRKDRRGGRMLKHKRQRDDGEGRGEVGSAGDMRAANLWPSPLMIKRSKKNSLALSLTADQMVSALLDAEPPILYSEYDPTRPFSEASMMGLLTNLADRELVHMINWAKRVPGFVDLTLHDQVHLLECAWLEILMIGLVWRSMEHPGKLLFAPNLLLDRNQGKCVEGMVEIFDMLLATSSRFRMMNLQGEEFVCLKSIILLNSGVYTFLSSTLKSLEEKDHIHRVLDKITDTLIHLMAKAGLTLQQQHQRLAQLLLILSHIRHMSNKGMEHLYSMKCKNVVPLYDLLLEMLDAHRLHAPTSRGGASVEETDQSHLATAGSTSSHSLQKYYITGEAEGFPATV
Sequence of Nuclear receptor subfamily 1 group I member 3 (Homo sapiens) (Q14994 whole entry, looked up, the tested form may be a part): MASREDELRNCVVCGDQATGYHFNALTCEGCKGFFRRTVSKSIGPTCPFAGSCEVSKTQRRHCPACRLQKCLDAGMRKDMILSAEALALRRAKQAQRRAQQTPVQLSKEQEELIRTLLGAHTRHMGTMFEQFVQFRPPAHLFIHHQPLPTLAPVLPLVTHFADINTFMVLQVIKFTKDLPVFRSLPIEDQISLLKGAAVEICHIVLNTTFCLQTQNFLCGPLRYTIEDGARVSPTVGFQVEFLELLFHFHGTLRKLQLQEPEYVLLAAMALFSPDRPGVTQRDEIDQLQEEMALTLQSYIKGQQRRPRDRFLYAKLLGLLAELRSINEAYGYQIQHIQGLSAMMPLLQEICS
Sequence of Steroid hormone receptor ERR1 (Homo sapiens) (P11474 whole entry, looked up, the tested form may be a part): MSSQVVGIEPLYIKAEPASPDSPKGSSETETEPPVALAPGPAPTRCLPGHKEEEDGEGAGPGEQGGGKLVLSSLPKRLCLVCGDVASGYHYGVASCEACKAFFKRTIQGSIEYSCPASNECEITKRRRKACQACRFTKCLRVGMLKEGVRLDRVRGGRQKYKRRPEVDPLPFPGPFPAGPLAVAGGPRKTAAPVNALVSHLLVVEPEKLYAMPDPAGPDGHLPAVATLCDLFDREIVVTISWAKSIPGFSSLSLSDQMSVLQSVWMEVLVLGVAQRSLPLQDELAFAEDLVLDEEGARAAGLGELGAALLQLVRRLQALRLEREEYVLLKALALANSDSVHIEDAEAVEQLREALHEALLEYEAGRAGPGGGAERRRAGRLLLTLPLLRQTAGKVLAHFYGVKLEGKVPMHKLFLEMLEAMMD
Sequence of X-box-binding protein 1 (Homo sapiens) (P17861 whole entry, looked up): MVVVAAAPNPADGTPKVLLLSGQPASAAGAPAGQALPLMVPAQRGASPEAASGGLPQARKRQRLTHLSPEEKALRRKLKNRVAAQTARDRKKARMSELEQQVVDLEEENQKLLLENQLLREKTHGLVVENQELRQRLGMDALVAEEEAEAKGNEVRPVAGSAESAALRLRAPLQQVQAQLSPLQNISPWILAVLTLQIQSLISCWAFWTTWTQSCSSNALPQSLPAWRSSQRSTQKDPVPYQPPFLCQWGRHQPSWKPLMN

Consider `NC(=O)N(O)[C@@H]1C=C[C@H](Oc2cccc(Oc3ccc(F)cc3)c2)C1`, for which the AC50 in [1] is 33 µM (active); in assay [4] it was 26 µM (active); in assay [5] it was 11.2 µM (active). In addition, the call in [2], in assay [3], in assay [6] and in assay [7] was inactive.

As for `OC1CCC(C2CCCCC2)CC1` (stereo not given), the outcome in assay [1], in assay [2], in [3], in assay [4], in [8] and in assay [6] was inactive. The outcome in [7] was inactive.

`c1ccc2c(c1)Cc1ccccc1-2`: the compound was called inactive in assay [1], in assay [2], in assay [3], in assay [4] and in assay [6]. In addition, the AC50 in assay [5] was 35.4 µM (active).

`CC(O)CO` (stereo not given): the compound was classed as inactive in assay [1], in assay [2], in assay [3], in [4], in assay [5] and in [6].

For the compound `CCC(=C(c1ccc(O)cc1)c1ccc(OCCN(C)C)cc1)c1ccccc1`, the AC50 in [1] was 3.39 µM (active); in [2], 10.4 µM (active); in assay [4], 3.53 µM (active) and 7.1 µM (active) and 2.37 µM (active); in assay [6], 11.2 µM (active) and 2.37 µM (active). Also, the compound was called inactive in assay [1], in assay [2], in assay [4], in assay [9], in assay [8] and in assay [6]. In addition, the compound was called inactive in [7].

As to `O=C(/C=C/c1ccc(O)cc1)CC(=O)/C=C/c1ccc(O)cc1`, the call in assay [1], in [2], in assay [3], in assay [9], in assay [5] and in [8] was inactive. Besides, the compound was classed as inactive in assay [6]. Further, the AC50 in assay [4] is 5.76 µM (active).

Take `CC(C)(C)c1ccc(O)c(C(C)(C)C)c1`: the compound was classed as inactive in assay [1], in [2], in assay [3], in assay [4], in assay [5] and in [6]. In assay [9], the AC50 was 4.79 µM (active).

For the compound `COc1ccc([N+](=O)[O-])cc1N`, the outcome in assay [1], in [2], in [3], in assay [4], in assay [5] and in [6] was inactive. Moreover, in [7], the result was inactive.

In the case of `c1ccc2c(c1)ccc1ccccc12`, the compound was classed as inactive in assay [1], in [2], in assay [3], in [4], in [9] and in assay [5]. Further, the outcome in [8] and in assay [6] was inactive.

For `O=c1c(-c2ccc(O)cc2)coc2cc(O)ccc12`, the AC50 in assay [1] was 27.9 µM (active). Besides, the outcome in [1], in assay [2], in assay [3], in [9] and in assay [6] was inactive.

As for `O=C(O)Cc1cc(I)c(Oc2cc(I)c(O)c(I)c2)c(I)c1`, the call in assay [1], in assay [2], in [3], in assay [5], in assay [6] and in assay [7] was inactive. Also, the AC50 in assay [2] was 67 µM (active); in assay [4], 18.1 µM (active) and 23 µM (active); in [6], 34.1 µM (active).

Consider `OCCC(F)(F)C(F)(F)C(F)(F)C(F)(F)C(F)(F)C(F)(F)C(F)(F)C(F)(F)F`, for which the AC50 in assay [1] is 33.4 µM (active); in [4], 25.8 µM (active) and 150 µM (active); in assay [5], 7.75 µM (active); in assay [6] it was 48.2 µM (active) and 112 µM (active). In addition, the compound was called inactive in [1], in assay [2], in assay [9], in [5] and in assay [7].

Turning to `COC(=O)CCCCC(=O)OC`, the compound was classed as inactive in assay [1], in [2], in [3], in [4], in assay [5] and in assay [6].

Turning to `CCC(C)(C)C1CCC(O)CC1` (stereo not given), in assay [1], the AC50 is 100 µM (active). The outcome in [1], in assay [2], in [3], in assay [4], in [9] and in [6] was inactive. For the same compound, the result in [7] and in assay [10] was inactive.

On to `CC[C@H](C)[C@@H](C(=O)O)n1sc2ccccc2c1=O`, for which the outcome in assay [1], in assay [2], in [3], in assay [4], in [9] and in assay [5] was inactive. The result in [6] and in [7] was inactive.

`OC1CCCCC1`: the compound was classed as inactive in assay [1], in assay [2], in assay [3], in assay [4], in assay [5] and in assay [6].
